Results as given in PubChem BioAssay (EPA / NIEHS).
“And” between values parts separate entries of the source, which are not always exact repeats. Equal entries are not always repeated. The source made the active and inactive calls. How the source made its calls: active means hit-call score of the fitted dose curve at least 0.9, where 1 is the maximum; inactive means score below 0.9.

Each compound was assayed on Thrombomodulin, THBD (gene 7056) (assay: BSK_3C_Thrombomodulin: BioMAP Diversity Plus: 3C Assay for Thrombomodulin Biomarker Activity (AID 2283029)). Conditions: primary human endothelial cells (HUVEC); actives raise or lower the signal.
Procedure: BSK_3C is a cell-based, multiplexed-readout assay that uses umbilical vein endothelium, a human vascular primary cell, with measurements taken at 24 hours after chemical dosing in a 96-well plate.BSK_3C_Thrombomodulin is an assay component measured in the BSK_3C assay. It measures Thrombomodulin antibody related to regulation of gene expression using ELISA technology.Data from the assay component BSK_3C_Thrombomodulin was analyzed into 1 assay endpoint. This assay endpoint, BSK_3C_Thrombomodulin, was analyzed with bidirectional fitting relative to DMSO as the negative control and baseline of activity. Using a type of binding reporter, gain or loss-of-signal activity can be used to understand changes in the signaling as they relate to the gene THBD. Furthermore, this assay endpoint can be referred to as a primary readout, because this assay has produced multiple assay endpoints where this one serves a signaling function. To generalize the intended target to other relatable targets, this assay endpoint is annotated to the gpcr intended target family, where the subfamily is rhodopsin-like receptor.
The levels of cell surface (or secreted, indicated by the prefix "s") biomarker endpoints were measured by ELISA. Overt cytotoxicity to cells in confluent adherent cultures (all systems other than the BT system) was assessed by measuring total protein levels using sulforhodamine B (SRB) staining in parallel cultures at the time of biomarker measurements, indicated as SRB endpoints. For proliferation assays for adherent cell types, individual cell types are cultured at sub-confluence and relative cell numbers quantified by SRB staining at time points optimized for each system (48 h: 3C and CASM3C systems; 72 h: BT and HDF3CGF systems; 96 h: SAg system). SRB was performed by staining cells with 0.1% SRB after fixation with 10% TCA and reading wells at 560 nm.Viability and proliferation of PBMC (T cells) was quantified by Alamar Blue reduction for the SAg and BT systems. For PBMC viability (referred to as PBMC Cytotoxicity within the assay endpoint names), cells were plated (75,000/well in a 96-well plate) and then chemical samples added for 1 h before addition of activators, SEB and TSST-1 (20 ng/mL final concentration each). Cells were incubated for 90 h. Then, Alamar Blue (20 uL/well) (Invitrogen, Cat DAL1100) was added for 6 h, and the plates were read with a fluorescence microplate reader at 546/580 nm (excitation/emission). For PBMC proliferation, cells were plated and activated as above but incubated for only 16 h prior to addition of Alamar Blue. Plates were read after 6 h.

| Structure (SMILES) | outcome | AC50 |
| --- | --- | --- |
| COCC(=O)N(c1c(C)cccc1C)N1CCOC1=O | inactive |  |
| CNC(=O)Oc1cc(C)c(SC)c(C)c1 | inactive |  |
| O=P1(NCCCl)OCCCN1CCCl (stereo not drawn) | inactive |  |
| CC(C)(C)C(=O)CCl | inactive |  |
| CCCOC(=O)c1ccccc1C(=O)OCCC | inactive |  |
| CC(C)(c1cc(Cl)c(O)c(Cl)c1)c1cc(Cl)c(O)c(Cl)c1 |  | 20 µM (active) |
| O=C(CCl)c1ccccc1 | inactive |  |
| O=C1C(Cl)=C(Cl)C(=O)C(Cl)=C1Cl |  | 5.02 µM (active) |
| CC1(C)[C@H](C(=O)O[C@H](C#N)c2cccc(Oc3ccccc3)c2)[C@@H]1C=C(Br)Br | inactive |  |
| CC(=O)/C=C/c1ccccc1 | inactive |  |
| c1ccc(Nc2ccc3ccccc3c2)cc1 | inactive |  |
| Oc1ccc(C2(c3ccc(O)cc3)c3ccccc3-c3ccccc32)cc1 |  | 5.01 µM (active) and 11.3 µM (active) |
| CC(C)COP(=O)(OCC(C)C)OCC(C)C | inactive |  |
| O=[N+]([O-])O | inactive |  |
| CC(C)CCCCCCCOC(=O)c1ccccc1C(=O)OCCCCCCCC(C)C | inactive |  |
| O=[N+]([O-])c1ccc(Cl)cc1 | inactive |  |
| COc1ccc(CO)cc1 | inactive |  |
| O=C(O)CCCc1ccc(N(CCCl)CCCl)cc1 | inactive |  |
| CC(C)CCCCCCCOP(=O)(Oc1ccccc1)Oc1ccccc1 |  | 20 µM (active) |

| Structure (SMILES) | outcome | AC50 |
| --- | --- | --- |
| C=CC(=O)OCC(CC)CCCC (stereo not drawn) |  | 3.97 µM (active) |
| COC(C)(C)CCC[C@H](C)C/C=C/C(C)=C/C(=O)OC(C)C | inactive |  |
| O=[N+]([O-])C=Cc1ccccc1 | inactive |  |
| O=C1C=CC(=O)C=C1 | inactive |  |
| Oc1cc(Cl)ccc1Cl | inactive |  |
| C=CCN(CC=C)C(=O)C(Cl)Cl | inactive |  |
| Cc1ccc(OP(=O)(Oc2ccc(C)cc2)Oc2ccc(C)cc2)cc1 (tested in a mixture with another compound) |  | 3.59 µM (active) |
| O=S(=O)(c1ccccc1)c1ccccc1 | inactive |  |
| O=c1[nH]c(Cl)c(Cl)cc1Cl | inactive |  |
| CCCC[N+](CCCC)(CCCC)CCCC | inactive |  |
| O=c1c2ccccc2c(=O)c2c1cc(Cl)c1[nH]c3c([nH]c12)c(Cl)cc1c(=O)c2ccccc2c(=O)c13 | inactive |  |
| CCC(C)c1cc([N+](=O)[O-])cc([N+](=O)[O-])c1OC(=O)C=C(C)C (stereo not drawn) | inactive |  |
| Nc1ccc(-c2ccc(N)c(N)c2)cc1N | inactive |  |
| CCc1cc(C)cc(CC)c1-c1c(OC(=O)C(C)(C)C)n2n(c1=O)CCOCC2 | inactive |  |
| CCCCCCCCCCCC#N | inactive |  |
| CC(C)(C)C(O)C(Oc1ccc(-c2ccccc2)cc1)n1cncn1 (stereo not drawn) | inactive |  |
| [Cd+2].[Cl-].[Cl-] | inactive |  |
| N#CCCCCC#N | inactive |  |
| Clc1ccc(-c2ccccc2)cc1 | inactive |  |
